Reference: PubChem BioAssay (Tox21)
Inconclusive results are not listed. Active and inactive are the calls of the source. Unless noted, calls follow the shape of the dose curve; as a rule, active = well fitted curve in the direction sought with a large enough effect in the repeat runs; inconclusive = weak or mixed curves; inactive = no such curve, though single readings can be large; an effect the other way counts as inactive or inconclusive.

Experiments:
[1] = qHTS assay to identify small molecule agonists of the peroxisome proliferator-activated receptor delta (PPARd) signaling pathway - cell viability counter screen (AID 743211); also: nearly all actives have a fitted effect of over 55% in size
How it was run: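 qHTS cell viability: PPARd-bla HEK293H; 17 h cpd, 37C; CellTiter-Glo, luminescence at 30 min RT.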

[2] = target: Peroxisome proliferator-activated receptor delta (Homo sapiens) (UniProt Q03181); assay: qHTS assay to identify small molecule agonists of the peroxisome proliferator-activated receptor delta (PPARd) signaling pathway (AID 743212; calls by dose curve)
Chain of Peroxisome proliferator-activated receptor delta (Homo sapiens) (Q03181 whole entry, looked up): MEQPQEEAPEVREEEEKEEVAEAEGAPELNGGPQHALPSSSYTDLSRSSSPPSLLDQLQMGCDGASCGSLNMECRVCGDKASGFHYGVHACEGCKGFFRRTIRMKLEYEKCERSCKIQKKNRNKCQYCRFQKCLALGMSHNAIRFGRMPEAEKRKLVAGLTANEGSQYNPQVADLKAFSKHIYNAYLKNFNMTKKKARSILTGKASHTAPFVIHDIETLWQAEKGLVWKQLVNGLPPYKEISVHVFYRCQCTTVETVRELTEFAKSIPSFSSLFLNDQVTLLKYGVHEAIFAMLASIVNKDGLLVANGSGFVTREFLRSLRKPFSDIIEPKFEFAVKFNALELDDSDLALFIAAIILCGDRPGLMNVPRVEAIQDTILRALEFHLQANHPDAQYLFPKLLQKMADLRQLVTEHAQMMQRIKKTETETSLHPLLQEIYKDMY
How it was run: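 A PPARd-bla HEK293H line with beta-lactamase under an Upstream Activator Sequence is treated with compounds at 37 C. Substrate loading for 2 h at room temperature precedes the fluorescence measurement.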

[3] = qHTS assay to identify small molecule antagonists of the peroxisome proliferator-activated receptor delta (PPARd) signaling pathway - cell viability counter screen (AID 743213); also: nearly all actives have a fitted effect of over 50% in size
How it was run: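 Cytotoxicity counter screen: CellTiter-Glo luminescence read 30 min after addition, in the same wells as the reporter assay. There, PPARd UAS-bla HEK293H cells (3000/well) were treated 17 h at 37 C with compound and 300 nM L165041.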

[4] = target: Peroxisome proliferator-activated receptor delta (Homo sapiens) (UniProt Q03181); assay: qHTS assay to identify small molecule antagonists of the peroxisome proliferator-activated receptor delta (PPARd) signaling pathway (AID 743215; active = well fitted inhibition curve with a large enough effect in the signal ratio in the repeat runs, not every such curve was filed as active; the % refers to the signal ratio;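 also: cells stimulated with agonist L165041 at 300 nM final during compound exposure; series mostly up to about 62 µM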)
How it was run: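 With L165041 present at 300 nM final, compounds were incubated 17 h at 37 C on PPARd UAS-bla HEK293H cells. A FRET-based beta-lactamase substrate was then applied for 2 h at room temperature and fluorescence intensity recorded.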

[5] = target: Bile acid receptor (Homo sapiens) (UniProt Q96RI1); assay: qHTS assay to identify small molecule antagonists of the farnesoid-X-receptor (FXR) signaling pathway (AID 743217; active = well fitted inhibition curve with a large enough effect in the signal ratio in the repeat runs, not every such curve was filed as active; the % refers to the signal ratio)
Chain of Bile acid receptor (Homo sapiens) (Q96RI1 whole entry, looked up): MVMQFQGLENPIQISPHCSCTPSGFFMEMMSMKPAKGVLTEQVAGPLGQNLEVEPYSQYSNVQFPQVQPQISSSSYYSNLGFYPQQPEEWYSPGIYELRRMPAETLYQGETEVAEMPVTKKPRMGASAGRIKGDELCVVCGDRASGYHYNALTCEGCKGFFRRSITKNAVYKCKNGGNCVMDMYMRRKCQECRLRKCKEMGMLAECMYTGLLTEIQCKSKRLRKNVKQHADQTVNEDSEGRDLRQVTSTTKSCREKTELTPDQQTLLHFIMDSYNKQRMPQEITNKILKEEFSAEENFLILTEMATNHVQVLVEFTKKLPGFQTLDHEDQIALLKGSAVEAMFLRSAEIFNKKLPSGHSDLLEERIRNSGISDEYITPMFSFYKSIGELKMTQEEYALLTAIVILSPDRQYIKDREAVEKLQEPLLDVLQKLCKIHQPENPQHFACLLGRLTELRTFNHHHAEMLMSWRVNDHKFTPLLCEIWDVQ
How it was run: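 In this cell-based antagonist screen, inhibition of CDCA-driven (50 uM final) UAS-beta-lactamase expression in HEK 293T cells was measured by FRET fluorescence following 16 h compound exposure at 37 °C.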

[6] = qHTS assay to identify small molecule agonists of the farnesoid-X-receptor (FXR) signaling pathway - cell viability counter screen (AID 743218); also: nearly all actives have a fitted effect of over 45% in size
How it was run: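 After 16 h at 37 C with test compounds, FXR-bla HEK 293T cells were given LiveBLAzer B/G substrate for 2 h at RT and then CellTiter-Glo; luminescence was taken after 30 min.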

[7] = target: Bile acid receptor (Homo sapiens) (UniProt Q96RI1); assay: qHTS assay to identify small molecule agonists of the farnesoid-X-receptor (FXR) signaling pathway (AID 743220; active = well fitted activation curve with a large enough effect in the signal ratio in the repeat runs, not every such curve was filed as active; the % refers to the signal ratio)
How it was run: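 Beta-lactamase reporter under UAS control in GeneBLAzer FXR HEK 293T cells (5000/well) measured with LiveBLAzer FRET substrate after 2 h at room temperature. Compound exposure lasted 16 h at 37C.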

[8] = qHTS assay to identify small molecule antagonists of the farnesoid-X-receptor (FXR) signaling pathway - cell viability counter screen (AID 743221; active = well fitted cell-killing curve with a large enough effect in the repeat runs, not every such curve was filed as active; also: nearly all actives have a fitted effect of over 50% in size)
How it was run: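 After a 5 h settling period, FXR-bla HEK 293T cells receive compound and chenodeoxycholic acid (50 uM final) and incubate 16 h at 37 C; CellTiter-Glo luminescence, read after 30 min at room temperature, reports cell viability.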

[9] = target: Vitamin D3 receptor (Homo sapiens) (UniProt P11473); assay: qHTS assay to identify small molecule agonists of the vitamin D receptor (VDR) signaling pathway (AID 743222; calls by dose curve)
Chain of Vitamin D3 receptor (Homo sapiens) (P11473 whole entry, looked up): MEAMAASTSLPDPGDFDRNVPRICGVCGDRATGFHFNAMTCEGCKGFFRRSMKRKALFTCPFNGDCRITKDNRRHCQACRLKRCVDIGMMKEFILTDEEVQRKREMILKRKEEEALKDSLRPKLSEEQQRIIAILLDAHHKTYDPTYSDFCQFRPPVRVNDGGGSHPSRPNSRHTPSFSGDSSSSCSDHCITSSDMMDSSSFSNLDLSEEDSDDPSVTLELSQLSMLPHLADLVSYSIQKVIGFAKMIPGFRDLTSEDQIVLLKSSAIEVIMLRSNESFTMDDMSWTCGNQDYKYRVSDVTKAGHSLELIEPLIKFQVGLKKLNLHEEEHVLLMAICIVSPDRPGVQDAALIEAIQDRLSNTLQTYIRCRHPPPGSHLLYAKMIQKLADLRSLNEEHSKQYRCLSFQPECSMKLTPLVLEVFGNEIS
How it was run: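 VDR-bla cells were seeded, left 4 h, treated with compounds in DMSO for 16 h, incubated 2 h at RT with B/G FRET substrate, and read for fluorescence.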

[10] = target: Vitamin D3 receptor (Homo sapiens) (UniProt P11473); assay: qHTS assay to identify small molecule antagonists of the vitamin D receptor (VDR) signaling pathway (AID 743223; active = well fitted inhibition curve with a large enough effect in the signal ratio in the repeat runs, not every such curve was filed as active; the % refers to the signal ratio)
How it was run: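 Reporter line VDR-bla; stimulus 1alpha,25-(OH)2 vitamin D3, 3 nM final; compound co-addition, 16 h 37C/5% CO2; LiveBLAzer B/G substrate 2 h RT; fluorescence intensity.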

Measured: Potency

Cc1cc(=O)[nH]c(C(C)C)n1
inactive: all assays above

O=C1O[C@H](CO)[C@@H](O)[C@H](O)[C@H]1O
inactive: all assays above

CC1CC(OC(=O)c2ccccc2O)CC(C)(C)C1 (configuration not stated)
inactive: [1] | [2] | [3] | [4] | [6] | [8]

CCC(C)C=O (configuration not stated)
not listed: [10]
inactive: all other assays above

Oc1ccc(OCc2ccccc2)cc1
inactive: all assays above

O=C(Cl)c1c(Cl)c(Cl)c(C(=O)Cl)c(Cl)c1Cl
not listed: [9] | [10]
inactive: all other assays above

O=c1c(-c2ccc(O)cc2)coc2cc(O)ccc12
not listed: [5] | [9] | [10]
inactive: all other assays above

O=S(=O)(O)CCS
not listed: [9] | [10]
inactive: all other assays above

CCOC(=O)[C@H](CCc1ccccc1)N[C@@H](C)C(=O)N1Cc2ccccc2C[C@H]1C(=O)O
inactive: all assays above

CCCCCCCCCCCCOCC1CO1 (configuration not stated)
not listed: [10]
inactive: all other assays above

O=C(c1ccc(O)cc1)c1ccc(O)cc1O
not listed: [9] | [10]
inactive: all other assays above

c1ccc2ccccc2c1
not listed: [10]
inactive: all other assays above

O=C(O)c1ccc([N+](=O)[O-])cc1
inactive: all assays above

O=Nc1ccc(O)cc1
not listed: [9] | [10]
inactive: all other assays above

COC(=O)c1ccccc1O
not listed: [5] | [7]
inactive: all other assays above

C=C(C)C(=O)OCCCCCCCCCCCC
not listed: [5] | [7]
inactive: all other assays above

Nc1nc2ncc(CNc3ccc(C(=O)N[C@@H](CCC(=O)O)C(=O)O)cc3)nc2c(=O)[nH]1
not listed: [5] | [7] | [10]
inactive: all other assays above

O=[N+]([O-])C(CO)(CO)CO
not listed: [5] | [7]
inactive: all other assays above

CC(C)(C)C1CCC(O)CC1 (configuration not stated)
not listed: [5] | [7]
inactive: all other assays above

Nc1cc(-c2ccncc2)c[nH]c1=O
not listed: [5] | [7] | [10]
inactive: all other assays above

CC1=CC[C@H]2C[C@@H]1C2(C)C
inactive: [1] | [2] | [3] | [6] | [8] | [9]

O=[N+]([O-])c1cc(N(CCO)CCO)ccc1NCCO
not listed: [5] | [7] | [10]
inactive: all other assays above

CCOC(=O)/C=C\C(=O)OCC
not listed: [5] | [7] | [10]
inactive: all other assays above

O=S(=O)(Oc1ccc(Cl)cc1Cl)c1ccccc1
not listed: [5] | [7] | [10]
inactive: all other assays above

CC(=O)[C@@]1(O)CC[C@H]2[C@@H]3CCC4=CC(=O)CC[C@]4(C)[C@H]3CC[C@@]21C
inactive: [1] | [2] | [3] | [6] | [8]

C[C@@H]1O[C@@H](OC[C@H]2O[C@@H](Oc3c(-c4ccc(O)c(O)c4)oc4cc(O)cc(O)c4c3=O)[C@H](O)[C@@H](O)[C@@H]2O)[C@H](O)[C@H](O)[C@H]1O
not listed: [5] | [7] | [10]
inactive: all other assays above
